Screens: PubChem BioAssay, National Center for Advancing Translational Sciences (NCATS)
In the library only some 2.3% were active in any assay of this set; here they are far more common.
USP1 inh – Inhibitors of USP1/UAF1: Primary Screen | Ubiquitin carboxyl-terminal hydrolase 1 (Homo sapiens), O94782 | recombinant USP1/UAF1, Ub-Rhodamine cleavage fluorescence | Potency, µM (titrated, usually from 57.1 µM), for inactives: top-dose activity change, negative = inhibition, actives largely listed as inhibitors | actives 0.23% (n = 390,000) | AID 743255, 2014; also: potency is read from the fitted curve at half-maximal effect; nearly all actives have a fitted effect of over 60% in size
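1 nM enzyme complex + cpd, 15 min RT; start with Ub-Rho 150nM final; kinetic fluorescence ex 480/em 540, 6 reads q60 s. Buffer 50mM HEPES pH 7.8, 0.5mM EDTA, 0.1 mg/ml BSA, 1mM TCEP, 0.01% Tween-20.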
FBPA coupling cs – qHTS Assay for Inhibitors of Fructose-1,6-bisphosphate Aldolase from Giardia Lamblia: Coupling assay counterscreen; coupling enzyme system counterscreen, AmpLite Red fluorescence; activity change, negative = inhibition, % at 58.2 µM, hits read low; actives 0.67% (n = 290,000); AID 2472, 2010; in the data active = activity change below about -30%
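Fluorescence at 525 nm excitation and 598 nm emission measured inhibition of the coupled detection system without aldolase. Compounds (at 57.5 uM final) were preincubated 10 min at room temperature with coupling enzyme reagent before a 20 min substrate/AmpLite Red step.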
Tau fibril FP – qHTS for Inhibitors of Tau Fibril Formation, Fluorescence Polarization; Microtubule-associated protein tau (Homo sapiens), P10636; AID 1468, 2008; K18 P301L tau heparin fibrillization, Alexa594 FP, 6 h; actives 0.39% (n = 280,000); Potency, µM (series often up to 57.7 µM), for inactives: at the highest dose activity, negative = inhibition, usual class: inhibitors; also: potency is read from the fitted curve at half-maximal effect; nearly all actives have a fitted effect of over 55% in size
Target sequence (P10636 561-689 P618L limits assumed): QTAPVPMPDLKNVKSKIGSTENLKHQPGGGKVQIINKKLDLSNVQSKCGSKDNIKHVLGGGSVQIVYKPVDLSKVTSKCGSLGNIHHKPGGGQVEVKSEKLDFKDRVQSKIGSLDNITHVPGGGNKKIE
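Recombinant K18 P301L […], labeled with Alexa 594 at 0.24 uM over 15 uM unlabeled; heparin inducer 20 uM final; 37 C, 6 hr; FP endpoint.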
Tau fibril ThT – qHTS for Inhibitors of Tau Fibril Formation, Thioflavin T Binding; AID 1460, 2008; Microtubule-associated protein tau (Homo sapiens), P10636; actives 2.1% (n = 270,000); Potency, µM (series often up to 57.4 µM), for inactives: at the top dose activity, negative = inhibition, most hits filed as inhibitors; recombinant tau K18 P301L, heparin-induced fibrillization, ThT fluorescence; also: potency is read from the fitted curve at half-maximal effect; nearly all actives have a fitted effect of over 55% in size
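Aggregation was driven by heparin (20 uM final) acting on recombinant tau […] bearing P301L in 100 mM sodium acetate pH 7; fibrils were detected with Thioflavin T.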
Tau fluor cs – Counterscreen qHTS for Inhibitors of Tau Fibril Formation, Fluorescence Polarization; tau K18 P301L (four-repeat tau fragment) Alexa594 fluorescence, heparin fibrillization; Potency, µM (highest dose often 57.7 µM), for inactives: at the highest dose activity change, negative = decrease; actives 0.93% (n = 280,000); also: potency is read from the fitted curve at half-maximal effect; nearly all actives have a fitted effect of over 55% in size
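Human K18 P301L tau (15 uM unlabeled plus 0.24 uM Alexa 594-labeled, final) in 100 mM sodium acetate pH 7 was mixed with compound and 20 uM heparin and incubated 6 hr at 37 C.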
The depositor's hits bear a star; ? = inconclusive; · = no result given; ! = not active in a repeat; [ ] = dose if it differs, or a comment. Unless noted, calls follow the shape of the dose curve; as a rule, active = well fitted curve in the direction sought with a large enough effect; inconclusive = small, poorly fitted or top-dose-only effect, or another doubt; inactive = no such curve, though single readings can be large; an effect the other way counts as inactive or inconclusive. % is scaled to controls: 0 for no effect and ±100 for the full control effect.

SMILES	USP1 inh	FBPA coupling cs	Tau fibril FP	Tau fibril ThT	Tau fluor cs
C=CC1=C2C=C(C3CC3)N(Cc3ccccc3)C=C2C(=O)C(C)(OC(=O)c2ccco2)C1=O (configuration not stated)	·	-35.9*	5.9%[11.6 µM]	-13.4%[11.5 µM]	-3.0%[11.6 µM]
Clc1ccccc1-c1ccc(/C=N/Nc2nncc(-c3ccccc3)n2)o1	6.5%	-2.8	16.4%	2µM*	-27.4%
CC(C)(C)c1nn(-c2ccccc2)c2[nH]c(=O)c(CNc3ccc4c(c3)OCCO4)cc12	?	-2.2	7.8%	?	?
Oc1ccc2c(c1)OCC1(O)Cc3cc(O)c(O)cc3C21 (configuration not stated)	-12.2%	-21.5	?	22.4µM*	?
CCC(CC)C(=O)Nc1nnc(S(=O)(=O)N2c3ccccc3CC2C)s1 (configuration not stated)	-6.0%	2.9	-3.4%	14.1µM*	-22.0%
Nc1ccc2nc(N)sc2c1	-10.3%	·	·	·	·
CC(=O)Nc1ccc(SCCN2CCN(C)CCC2=O)cc1	·	0.8	·	·	·
O=[N+]([O-])c1ccccc1N/N=C/c1cc2ccccc2nc1Cl	-5.8%	1.8	6.2%	2.24µM*	-28.9%
O=C1CSC(=S)N1/N=C/c1cc(Br)ccc1O	·	4.1	·	·	·
CC(=O)Nc1cccc(C(=O)OC(C(=O)c2ccc(C)cc2)c2ccccc2)c1 (configuration not stated)	-22.2%	·	14.1µM*	13.2%	?
CC1=C(C(=O)c2ccccc2)C(c2ccc(O)cc2)NC(=S)N1 (configuration not stated)	-8.9%	5.4	-1.6%	-2.6%	-0.7%
COc1cccc(CSc2nc3n(n2)C(c2ccccc2C)C(C(=O)Nc2ccccc2OC)=C(C)N3)c1 (configuration not stated)	-10.7%	·	?	-10.3%	-23.5%
COc1ccccc1/C=N/Nc1cc(N(C)C)nc(N(C)C)n1	-24.5%	-31.2*	8.6%	?	?
Cc1ccc(C2=CSC3=NNC4(CCCCC4)NN23)cc1	-12.1%	-1.1	0.0%	?	-25.9%
Nc1[nH]n2c(=O)cc(-c3ccccc3)nc2c1N=Nc1ccccc1	?	0.3	15.6%	5.01µM*	?
Oc1c(Cl)cc(Cl)cc1C=Nc1cc(C(F)(F)F)ccc1N1CCc2ccccc2C1	-24.0%	-27.4	?	28.2µM*	-27.7%
COc1c(O)cc2oc(-c3ccc(O)cc3)cc(=O)c2c1O	?	-1.3	3.4%	?	-10.2%
CC1=C(C(=O)c2ccccc2)C(c2ccc(N3CCOCC3)cc2)NC(=O)N1 (configuration not stated)	-8.4%	1.3	1.4%	25.1µM*	-6.5%
COC(=O)C1=C(C)N(Cc2ccc(OC)cc2)C(=O)/C1=C\c1ccco1	-23.0%	1.6	-5.6%	25.1µM*	?
COc1cccc(C=C2SC(=S)NC2=O)c1	-7.8%	·	·	·	·
CNC(=O)Oc1ccc2c(c1)[C@@]1(C)CCN(C)[C@@H]1N2C	·	-43.9*!	-4.1%	-13.5%	-11.3%
O=C(CCCSc1nc2ccccc2[nH]1)N1CCN(c2ccc([N+](=O)[O-])cc2)CC1	-17.0%	0.0	-6.0%	0.794µM*	-18.9%
COc1ccc(C(=O)NCCNc2ccc([N+](=O)[O-])cc2)cc1	0.5%	-2.1	10.3%	?	-4.5%
O=C(O)CC12CSc3[nH]c(=O)sc3C1c1ccccc1OC2=O (configuration not stated)	·	-11.3	?	25.1µM*	-19.4%
COC(=O)c1nn(-c2ccc(OC)cc2)c(=O)cc1NN	-21.3%	-42.6*	?	14.1µM*	-14.5%
SMILES	USP1 inh	FBPA coupling cs	Tau fibril FP	Tau fibril ThT	Tau fluor cs
CCCCN1C(=O)C2(NNc3ccccc3O2)c2ccccc21 (configuration not stated)	?	-13.0	-13.3%	11.2µM*	11.2µM*[quencher]
O=c1cc(-c2ccc(O)cc2)oc2c1ccc1ccccc12	-21.9%	·	·	·	·
COc1cc(N=c2ssnc2Cl)cc(OC)c1OC	-9.3%	2.2	?	20µM*	-23.9%
Cc1c(Br)cc(C(=O)O)c(C)c1C	-13.3%	3.4	7.6%	-1.4%	10.5%
CC(C)(C)C(=O)N1CCN(c2ccc(NC(=O)c3ccc([N+](=O)[O-])o3)cc2)CC1	-25.9%	-0.2	·	·	·
CCOC(=O)c1ccc(N=C2SC(C(=O)NC)CC(=O)N2Cc2ccc(F)cc2)cc1 (configuration not stated)	-16.3%	2.2	?	4.2%	-21.3%
CCn1nc(-c2ccccc2)c(-c2ccccc2)c(C(=O)Nc2nc(C)c(C(=O)N(C)C)s2)c1=O	-27.0%	·	4.4%	1.2%	4.2%
CCC1CN(C(=O)N2CCC(C(=O)N3CCN(c4cc(C)ccc4C)CC3)CC2)c2ccccc2O1 (configuration not stated)	-10.8%	·	14.9%	-9.0%	?
Cc1nc2nc(NCc3cccc(Cl)c3)[nH]n2c(=O)c1Cc1ccccc1	3.6%	·	0.1%	14.0%	3.5%
CSC(=NC#N)N1CCN(c2ccc([N+](=O)[O-])cc2)CC1	-5.2%	0.8	0.1%	2µM*	-21.0%
Cc1ccc(NC(=O)c2cc(C)nc3c2c(C)nn3-c2cccc(Cl)c2C)c(C)c1	6.6%	·	-5.5%	-2.6%	-4.3%
Cc1ccc(C(=O)Nc2ncc([N+](=O)[O-])s2)cc1	-22.7%	-29.4	·	·	·
Cc1[nH]n(C2=NCCS2)c(=O)c1N=Nc1cccc(C(F)(F)F)c1	-5.9%	5.9	4.6%	12.6µM*	-16.2%
CC(=O)c1cccc(NC(=O)Cn2c(-c3cncs3)nc3ccccc32)c1	-24.8%	·	-9.5%	3.1%	-6.4%
CCOc1ccc(C2C3=C(CCCC3=O)Nc3ccc4ncccc4c32)cc1 (configuration not stated)	-2.3%	-2.4	12.5%	·	?
O=C(Nc1ncc([N+](=O)[O-])s1)c1ccc2c(c1)OCO2	-7.4%	-32.3*	·	·	·
COc1cc(NC(C)CCCN)c2ncccc2c1 (configuration not stated)	?	-2.9	-0.3%	-10.5%	-15.0%
CC(C)(C)C(=O)OCOP(=O)(OCOC(=O)C(C)(C)C)C(C)(Oc1ccc(O)cc1)P(=O)(OCOC(=O)C(C)(C)C)OCOC(=O)C(C)(C)C	·	12.1	8.3%	-17.5%	1.1%
Cc1ccc(SCc2[nH]nc3c2C(c2ccco2)C(C#N)=C(N)O3)cc1 (configuration not stated)	-9.8%	1.0	?	20µM*	?
